# Assay results reported in PubChem BioAssay (NCATS).
# Inconclusive results are not listed. Activity calls are given as the source filed them. The call rests on the fitted dose curve; in most records, active means well fitted inhibition curve with a large enough effect; inconclusive means small, poorly fitted or top-dose-only effect; inactive means no such curve, though single readings can be large or run the other way.
# Experiment: S16 Schwann cell PMP22 intronic element firefly luciferase assay (AID 624032); further: nearly all actives have a fitted effect of over 30% in size
# Details: S16 rat Schwann cells, PMP22 element FLuc, 24 h; series mostly up to 57.5 µM; activity change, negative = inhibition: at the top concentration
# Description: Charcot-Marie-Tooth-Association [CMTA]
# National Center for Advancing Translational Sciences [NCATS]
# Charcot-Marie-Tooth (CMT) disease was first characterized by Jean-Martin Charcot and Pierre Marie in France and, independently, by Howard Henry Tooth in England in 1886. CMT is one of the most common inherited neurological diseases, affecting approximately 1 in 2,500 Americans. […] The most prevalent type of CMT is known as CMT1A and caused by a duplication of the PMP22 gene which leads to over-expression of this protein. PMP22 is a glycosylated intrinsic membrane protein accounting for 2-5% of the myelin protein content, and its over-expression results in demyelination and subsequently axonal loss.
# A pair of cellular transcription-based assays was developed in the S16 rat Schwann cell lines (Hai, M., et al., 2002) stably transfected with orthogonal reporters - firefly luciferase (Fluc) and beta-lactamase (beta-Lac) - whose expression is driven by an intronic regulatory element of the PMP22 gene (Jones, E.A., et al., 2011) to recapitulate endogenous expression of PMP22. The current assay employs Fluc to report on PMP22 expression. A comprehensive library of approved drugs, the NCGC Pharmaceutical Collection (Huang, R., et al., 2011), was screened in the cross-validating platform of the orthogonal reporter assays to identify drug modulators inhibitory towards PMP22 expression.
# A set of counter-screens was devised to address non-specific activity of the library. An ATP-dependent CellTiter-Glo assay (developed by Promega Corp) was utilized to control cell viability. In addition, biochemical Fluc enzyme assay was performed to assess direct inhibition of the Fluc enzymatic activity.
# Hai, M., Muja, N., DeVries, G.H., Quarles, R.H. and Patel, P.I. Comparative analysis of Schwann cell lines as model systems for myelin gene transcription studies. J Neurosci Res, 2002. 69(4): pp 497-508
# Huang, R., Southall, N., Wang, Y., Yasgar A., Shinn P., Jadhav, A. , Nguyen, D.-T. and Austin, C.P., The NCGC pharmaceutical collection: a comprehensive resource of clinically approved drugs enabling repurposing and chemical genomics. Sci Transl Med, 2011. 3(80): p. 80ps16.
# S16 Schwann cell PMP22 intronic element firefly luciferase assay
# The FLuc-expressing S16 cells were seeded in white solid 1536-well plates at between 500-750 cells/4uL in DMEM medium containing 10% FBS, w/o phenol red. After overnight incubation at 37 degree Celsius/5% C02, 23 nL of compounds or DMSO were delivered to each well using a pin tool, followed by 24h-incubation at 37 degree Celsius/5% C02. Then 4 uL ONE-Glo luminescent substrate mix (Promega) was added to each well. Luminescence was measured on a ViewLux plate reader (Perkin Elmer). The % activity was determined by normalizing to the average readings of PTC124 (a positive control) - treated cells relative to DMSO-treated cells (0% Activity). The concentration-effect curves were then classified based on curve quality (r2), response magnitude and degree of measured activity.
# Potency means the concentration at half of the fitted maximal effect.
Compound,"activity change, negative = inhibition",Potency
C[C@]12C=CC(=O)C=C1CC[C@@H]1[C@@H]2C(=O)C[C@@]2(C)[C@H]1CC[C@]2(O)C(=O)CO,4.08% (inactive),–
CN1CCN(c2c(F)cc3c(=O)c(C(=O)O)cn(CCF)c3c2F)CC1,1.65% (inactive),–
COc1cc(NCc2ccc3nc(N)nc(N)c3c2C)cc(OC)c1OC,–,0.455 µM (active)
CC(C)NCC(O)c1ccc(NS(C)(=O)=O)cc1 (stereo not given),–,inactive
Cc1noc(NS(=O)(=O)c2ccc(N)cc2)c1C,20.3% (inactive),–
CN(C)c1ccc(C(=C2C=CC(=[N+](C)C)C=C2)c2ccc(N(C)C)cc2)cc1,–,9.07 µM (active)
O=c1oc2c(O)c(O)cc3c(=O)oc4c(O)c(O)cc1c4c23,7.44% (inactive),–
O=S(=O)(c1cccc2cnccc12)N1CCCNCC1,2.4% (inactive),–
CC(C)(Sc1cc(C(C)(C)C)c(O)c(C(C)(C)C)c1)Sc1cc(C(C)(C)C)c(O)c(C(C)(C)C)c1,-20.6% [at 25.7 µM] (inactive),–
CCOC(=O)c1ccc(OC(=O)CCCCCN=C(N)N)cc1,-10.5% [at 25.7 µM] (inactive),–
CCN(C)C(=O)Oc1cccc([C@H](C)N(C)C)c1,13.6% (inactive),–
CNNCc1ccc(C(=O)NC(C)C)cc1,-22.6% (inactive),–
O=C(O)CCn1c2c(c3ccccc31)C[C@H](NS(=O)(=O)c1ccc(F)cc1)CC2,-1.34% (inactive),–
COc1ncnc(NS(=O)(=O)c2ccc(N)cc2)c1OC,-3.97% (inactive),–
S=P(N1CC1)(N1CC1)N1CC1,-15.5% (inactive),–
NC(=O)c1cccnc1,-2.98% (inactive),–
CCCCCCNC(=O)n1cc(F)c(=O)[nH]c1=O,-3.51% (inactive),–
Cc1cccc(N(C)C(=S)Oc2ccc3ccccc3c2)c1,59.6% [at 25.7 µM] (inactive),–
CCn1cc(C(=O)O)c(=O)c2cc(F)c(N3CCNCC3)nc21,-11.3% [at 25.7 µM] (inactive),–
OC(Cn1cncn1)(Cn1cncn1)c1ccc(F)cc1F,-2.25% (inactive),–

Compound,"activity change, negative = inhibition",Potency
CN(C)CCc1c[nH]c2ccc(CS(=O)(=O)N3CCCC3)cc12,-13% (inactive),–
O=C(O)c1cn(C2CC2)c2cc(N3CCNCC3)c(F)cc2c1=O,23% [at 25.7 µM] (inactive),–
CCOCC(O)COc1ccc(NC(=O)CC[S+](C)C)cc1 (stereo not given),-0.895% (inactive),–
CCn1cc(C(=O)O)c(=O)c2cc(F)c(N3CCN(C)CC3)cc21,42.8% (inactive),–
Cn1nnc2c(C(N)=O)ncn2c1=O,17.1% (inactive),–
CCCc1nc(C)c2c(=O)[nH]c(-c3cc(S(=O)(=O)N4CCN(CC)CC4)ccc3OCC)nn12,-16.4% (inactive),–
CC(C)(C#N)c1cc(Cn2cncn2)cc(C(C)(C)C#N)c1,3.3% (inactive),–
Cc1cc(NS(=O)(=O)c2ccc(N)cc2)no1,-18.9% (inactive),–
O=c1cc(O)c(Cl)c[nH]1,0.547% (inactive),–
NCCCC(O)(P(=O)(O)O)P(=O)(O)O,7.25% (inactive),–
Cc1oc(=O)oc1CN1CCN(c2cc3c(cc2F)c(=O)c(C(=O)O)c2n3C(C)S2)CC1 (stereo not given),-14.6% (inactive),–
CC[C@H](NC(C)C)[C@H](O)c1ccc(O)c2[nH]c(=O)ccc12,-31.9% (inactive),–
CC1=NN(c2ccccc2)C(=O)C1,17.6% (inactive),–
COc1ccc(C(=O)CC(=O)c2ccc(C(C)(C)C)cc2)cc1,-23.1% (inactive),–
CNC1CCCN(c2c(F)cc3c(=O)c(C(=O)O)cn(C4CC4)c3c2OC)C1 (stereo not given),16.4% (inactive),–
CC(N)C12CC3CC(CC(C3)C1)C2 (stereo not given),-0.875% (inactive),–
CCn1cc(C(=O)O)c(=O)c2cc(F)c(N3CCNCC3)cc21,21.8% [at 25.7 µM] (inactive),–
CCC(C)(C)c1ccc(CC(C)CN2C[C@@H](C)O[C@@H](C)C2)cc1 (stereo not given in full),-16.4% (inactive),–
N[C@@H](C(=O)N[C@@H]1C(=O)N2C(C(=O)O)=C(Cl)CS[C@H]12)c1ccccc1,17.8% (inactive),–
Cc1ncc([N+](=O)[O-])n1CCO,-24.9% (inactive),–
